Mtb MbtI inh: inhibitors of Mycobacterium tuberculosis siderophore enzyme MbtI | inhibition, % (concentration not given with the values) | purified MbtI enzyme, fluorescence intensity read-out | AID 493033 | hit rate 0.89% among 100,000; in the data active means inhibition mostly above about 56%, no sharp cut-off; inactive means mostly below about 77%
Polio RdRp inh: inhibitors of poliovirus RNA polymerase binding and polymerization; poliovirus polymerase elongation, fluorescence polarization; hits give low values; % elongation, % (compound at 16.7 µg/mL); hit rate 0.66% among 150,000; AID 588519; in the data active means % elongation below about 90%
MenB inh: blocks the Mycobacterium tuberculosis MenB enzyme | P9WNP5 | MenB enzyme assay, absorbance read-out | inhibition, % (concentration not given with the values) | hit rate 0.43% among 100,000 | AID 540299; in the data active means inhibition above about 21%, passing the limit was not always enough
Target sequence (P9WNP5 whole entry, looked up): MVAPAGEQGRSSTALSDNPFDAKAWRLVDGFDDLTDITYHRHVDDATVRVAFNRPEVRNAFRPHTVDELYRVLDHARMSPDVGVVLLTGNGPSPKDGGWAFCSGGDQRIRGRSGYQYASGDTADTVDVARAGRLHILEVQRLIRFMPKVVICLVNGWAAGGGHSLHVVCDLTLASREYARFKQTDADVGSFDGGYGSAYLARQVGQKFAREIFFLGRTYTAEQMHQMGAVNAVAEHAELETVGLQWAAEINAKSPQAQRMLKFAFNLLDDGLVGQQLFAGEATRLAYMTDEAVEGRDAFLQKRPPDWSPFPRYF
AID504770: growth inhibitors of E. coli YBA685 in a screen for V. cholerae RctB (chromosome II replication) inhibitors; z-score (concentration not given with the values); E. coli YBA685 rctB-dependent plasmid, OD600 growth, 3 h; hits give low values; hit rate 0.27% among 130,000; in the data active means z-score below about -2, passing the limit was not always enough
Large screens that a line does not name were inactive; ! = not confirmed by another sample. A selection: hits, their analogues and other compounds. The true share with any hit is near 1.4%.

O=C1c2ccccc2-c2n[nH]c(=S)nc21	Polio RdRp inh 76, AID504770 -2.6
N#Cc1cccc(N2C(=O)C=CC2=O)c1	AID504770 -2.8 (no result: Mtb MbtI inh, Polio RdRp inh, MenB inh)
O=C1C=C2N(c3ccccc3)CCOC2(O)c2ccccc21 (configuration not stated)	Polio RdRp inh 37.0 (no result: Mtb MbtI inh)
CCOC(=O)c1c(NC(=O)/C(C#N)=C/c2ccc(OC)cc2)sc2c1CCC2	none (no result: Mtb MbtI inh, MenB inh, AID504770)
Cc1ccc(O)c(C(=O)c2cnn(C(=O)Cc3csc(C)n3)c2)c1	Polio RdRp inh 86.0
Cn1c(SCC(=O)NN)nc2ccccc21	none
Nc1cc(=O)[nH]c(SCC(=O)Nc2ccccc2)n1	none
CCOc1cccc(/C=N/n2c(-c3ccc(Cl)cc3)n[nH]c2=S)c1O	Mtb MbtI inh 79, Polio RdRp inh 85
CC(C)Cn1c(=S)[nH]c2cc(Cl)ccc21	Mtb MbtI inh 84.7, Polio RdRp inh 78.0
COc1ccc(-c2cn3c(n2)sc2cc(C(=O)NCCCN4CCCCC4)ccc23)cc1	Polio RdRp inh 90 (no result: Mtb MbtI inh, MenB inh, AID504770)
CCOc1ccc(C(=O)c2c(N)c(-c3nc(-c4ccc5c(c4)OCO5)cs3)c3ccccn23)cc1	none (no result: Mtb MbtI inh, MenB inh, AID504770)
CC1Cc2ccccc2N1C(=O)C1CCN(S(=O)(=O)c2ccc(-n3cnnn3)cc2)CC1 (configuration not stated)	MenB inh 39.3
CC(=O)Nc1ccc(-c2nc3c(Cl)cccc3[nH]2)cc1	none (no result: Polio RdRp inh, MenB inh)
O=S(=O)(c1ccc(Cl)cc1)N(O)c1ccc(Cl)cc1	Mtb MbtI inh 87.5
CC(NCCC(=O)O)c1ccccc1 (configuration not stated)	MenB inh 34
Cc1nc(-c2ccc3[nH]c(=O)oc3c2)cs1	Mtb MbtI inh 97, Polio RdRp inh 74
CCCn1c(=O)c2sccc2n2c(CCCC(=O)N(C)Cc3ccco3)nnc12	none
N#Cc1c(SCCCOc2ccccc2)sc2c(=O)[nH]c(=O)[nH]c12	MenB inh 21 (no result: Mtb MbtI inh)
CCC1CCCCN1CCCNc1nc(=S)[nH]c2ccccc12 (configuration not stated)	none
c1ccc(-c2cccc(-c3ccccn3)n2)nc1	none (no result: MenB inh)
COc1ccccc1NC(=O)CSc1nnc(N)s1	Polio RdRp inh 83 (no result: Mtb MbtI inh, MenB inh, AID504770)
CCCN1CCN(c2cc(-c3ccccc3)nc3cc(-c4cccc(F)c4)nn23)CC1	none
CCOCCCNC1CC(C)CC(C)(C)C1 (configuration not stated)	AID504770 -2.2
COc1ccc(F)cc1S(=O)(=O)Nc1cccc(-c2ccc(N3CCCCCC3)nn2)c1	none (no result: Mtb MbtI inh, MenB inh, AID504770)
N#C/C(=C\c1ccco1)C(=O)Nc1ccccc1	none
CSC(=NCc1ccc(C)cc1)Nc1ccccc1	none (no result: Mtb MbtI inh, Polio RdRp inh, MenB inh)
COc1cccc(C2C(C#N)=C(N)Oc3c2c(=O)n(C)c(=O)n3C)c1 (configuration not stated)	none
O=C(Cn1c(C(F)(F)F)nc2ccccc21)Nc1ccc(S(=O)(=O)NCc2ccco2)cc1	none
Cc1ccc(S(=O)(=O)N(C)c2ccccc2)cc1	none
CC(C)Cn1c(=S)[nH]c2ccccc21	none
O=C(O)Cn1cc(C=C2C(=O)NC(=S)NC2=O)c2ccccc21	Mtb MbtI inh 100
O=C(c1ccccc1)N1CCn2c1nc1ccccc12	none (no result: Mtb MbtI inh)
COc1ccc(C(=O)CSC2=NCCc3ccccc32)cc1	Mtb MbtI inh 67, Polio RdRp inh 77
COc1cc(OC)c2c3c(c(=O)oc2c1)CCC3	none (no result: Mtb MbtI inh, Polio RdRp inh, MenB inh)
CCC(C)NC(=S)Nc1ccccc1 (configuration not stated)	MenB inh 30.3
COC(=O)C1CCCN1S(=O)(=O)c1ccccc1N (configuration not stated)	none
O=c1[nH]c(CN2CCNCC2)nc2ccccc12	none
CC1CN(Cc2ccccc2)CCN1C(=O)c1csc(-c2cccs2)n1 (configuration not stated)	none (no result: Mtb MbtI inh, Polio RdRp inh, MenB inh)
CCN(CC)NC(=S)Nc1ccccc1	none
Cc1ccc(/C=C2/C(=O)NC(=O)N(C3CCCCC3)C2=O)cc1	none
CSC(N)=Nc1ccc(Cl)cc1	AID504770 -2.5! (no result: Mtb MbtI inh, Polio RdRp inh, MenB inh)
COc1cc(CC(=O)Nc2cc(Cl)ccc2Sc2nncn2C)cc(OC)c1OC	none
O=C(C1COc2ccccc2O1)N(Cc1ccc2c(c1)OCO2)C1CCCC1 (configuration not stated)	none
CCOC(=O)c1cc(-c2ccccn2)nc2c1c(=O)n(CC(=O)OC)c(=O)n2Cc1ccccc1	Polio RdRp inh 81
CN(C)S(=O)(=O)c1cccc(-c2nnc3n2N=C(c2cccs2)CS3)c1	Mtb MbtI inh 97.3, Polio RdRp inh 76.0
CCSc1nc(N)c(NC(=O)c2ccc(OC)c(OC)c2)c(=O)[nH]1	none
O=C(Nc1ccc(-c2cn3cccnc3n2)cc1)C1CCCCC1	none (no result: Mtb MbtI inh, Polio RdRp inh, MenB inh)
O=C1OC2(O)c3ccccc3C(=O)N2c2ccccc21 (configuration not stated)	none
O=C1NC(=O)N(c2ccccc2)C(=O)/C1=C/c1ccccc1	none
O=C(Oc1cccc2cccnc12)c1cc(C(F)(F)F)cc(C(F)(F)F)c1	AID504770 -3.25
N#Cc1ccc(C(=O)N2CCCSC2=NCCc2ccccc2)cc1	none
COc1ccc(NS(=O)(=O)c2ccc3oc(SC/C(O)=C(\C#N)c4nc5ccccc5s4)nc3c2)cc1	none
CCOc1ccc(NC(=O)c2c(NC(=O)c3ccccc3Br)sc3c2CCC(C)C3)cc1 (configuration not stated)	Polio RdRp inh 78.0 (no result: Mtb MbtI inh, MenB inh, AID504770)
CCC(CC)NC(=O)COc1ccc(Cl)cc1Cl	none (no result: MenB inh)
CSc1cccc(N2C(=O)C=CC2=O)c1	AID504770 -2.2 (no result: Mtb MbtI inh, Polio RdRp inh, MenB inh)
CCCC(=O)C1CCOC(C)(CC)C1 (configuration not stated)	none
COC(=O)C1CCCN1S(=O)(=O)c1ccc(C)cc1 (configuration not stated)	none
COc1ccc(CCN2CC(=O)N3CCCC(C4=CC(=O)C=CC4=O)=C3C2=O)cc1OC	Mtb MbtI inh 99
O=C1CSC(=S)N1c1cccc(O)c1	AID504770 -3.1 (no result: Mtb MbtI inh, Polio RdRp inh, MenB inh)
CC1CCN(C(=O)COC(=O)Cn2[nH]c(=O)c3ccccc3c2=O)CC1	none
COc1ccc(OC)c(S(=O)(=O)Nc2cccc(-c3ccc(N4CCCCC4)nn3)c2)c1	Polio RdRp inh 85 (no result: Mtb MbtI inh, MenB inh, AID504770)
Cn1cnc2c1c(=S)[nH]c(=O)n2Cc1ccccc1	Polio RdRp inh 82 (no result: Mtb MbtI inh)
COc1ccccc1OCCn1cc(/C=C2/SC(=S)NC2=O)c2ccccc21	Mtb MbtI inh 59
CC1S/C(=N\Nc2ccc(Cl)cc2)NC1=O (configuration not stated)	none
CC1CC(NC2=NCCS2)CC(C)(C)C1 (configuration not stated)	none (no result: Mtb MbtI inh, Polio RdRp inh, MenB inh)
N#Cc1cnc(SCCc2ccccc2)nc1N	MenB inh 33
NNC(=O)c1nn(-c2ccccc2)c(=O)c2c(N)scc12	none
C/C(O)=C(\C#N)P(C)(=O)OC(C)C (configuration not stated)	MenB inh 40.7
Cn1c(SCC(=O)O)nc2ccccc21	MenB inh 36.5
CC(C)CN(CC(C)C)c1nnc(NC(=O)Nc2ccccc2)s1	none
Cc1sc2nc(CC#N)[nH]c(=O)c2c1C	none (no result: MenB inh)
CC1CCc2nc(SC3CC(=O)C4OCC3O4)nc(C(F)(F)F)c2C1 (configuration not stated)	none (no result: Mtb MbtI inh)
CCc1ccc2c(c1)c1nnc(SCC(=O)NC3CCCCC3C)nc1n2C (configuration not stated)	none
O=c1cnc(Nc2ccccc2Cl)c2ccccc2n1	none
CCCCC1C(=O)N(c2ccccc2)N(c2ccc(O)cc2)C1=O (configuration not stated)	Mtb MbtI inh 84!
COc1ccc(CCN2C(=O)CC(=O)NC2=S)cc1OC	none
CCN(CC)Cc1nc2sc(C)c(C)c2c(=S)[nH]1	Mtb MbtI inh 79.5
CNC(=S)NCCN1C(=O)S/C(=C\c2cccnc2)C1=O	AID504770 -3
O=C1CC(Sc2ccc3ccccc3c2)C2COC1O2 (configuration not stated)	Polio RdRp inh 84 (no result: Mtb MbtI inh)
CC(C)c1ccc(NC(=O)CSCc2csc3ccccc23)cc1	none
O=C1c2ccccc2C(=O)N1SSN1C(=O)c2ccccc2C1=O	Polio RdRp inh 85.0

Compound activity as filed in PubChem.
